# Reference: PubChem BioAssay (NCI)
# Compounds without any hit were thinned out: in the full panel of roughly 83,000, 20% have a hit.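 The test compound was applied at a single concentration to cells in 96-well plates for 48 hours, and percent growth was recorded.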 Values without a mark were called inactive. Calls of active or inactive are those of the source. Rule for the calls: active = growth percent below 10; inactive = the rest.
# How the values were obtained:
# Assay in all cases: NCI-60 one-dose screen, 48 h (100 = growth as untreated, 0 = no growth, -100 = all killed)
# Conditions in all cases: 10 µM unless noted
# SK-MEL-2 melanoma = system: SK-MEL-2 melanoma
# SN12C renal = system: SN12C renal
# UO-31 renal = system: UO-31 renal
# TK-10 renal = system: TK-10 renal
# ACHN renal = system: ACHN renal
# CAKI-1 renal = system: CAKI-1 renal
# A498 renal = system: A498 renal
# CCRF-CEM leukemia = system: CCRF-CEM leukemia
# MOLT-4 leukemia = system: MOLT-4 leukemia
# SR leukemia = system: SR leukemia
# RPMI-8226 leukemia = system: RPMI-8226 leukemia
# OVCAR-8 ovarian = system: OVCAR-8 ovarian
# OVCAR-5 ovarian = system: OVCAR-5 ovarian
# OVCAR-4 ovarian = system: OVCAR-4 ovarian
# SK-OV-3 ovarian = system: SK-OV-3 ovarian
# IGROV1 ovarian = system: IGROV1 ovarian
# OVCAR-3 ovarian = system: OVCAR-3 ovarian
# HS 578T breast = system: HS 578T breast
# NCI/ADR-RES ovarian = system: NCI/ADR-RES ovarian
SMILES,growth (SK-MEL-2 melanoma),growth (SN12C renal),growth (UO-31 renal),growth (TK-10 renal),growth (ACHN renal),growth (CAKI-1 renal),growth (A498 renal),growth (CCRF-CEM leukemia),growth (MOLT-4 leukemia),growth (SR leukemia),growth (RPMI-8226 leukemia),growth (OVCAR-8 ovarian),growth (OVCAR-5 ovarian) [%],growth (OVCAR-4 ovarian),growth (SK-OV-3 ovarian),growth (IGROV1 ovarian),growth (OVCAR-3 ovarian),growth (HS 578T breast),growth (NCI/ADR-RES ovarian)
O=C1C(Cl)=C(Oc2ccccc2)C(=O)c2ccccc21,73.4%,87.9%,51.7%,49.4%,26.6%,76.9%,98.7%,8.95% (active),57.4%,48.8%,35.2%,85%,118,106%,103%,80.7%,16%,31.6%,88.6%
O=S(=O)(NCCNc1nccc(-c2c(-c3cccc(F)c3)nc3occn23)n1)c1ccc(Br)cc1,103%,78.7%,64%,103%,62%,70.5%,81.3%,60.3%,–,65.6%,62.3%,80.2%,93.8,93.9%,99.8%,57.7%,90.1%,74.6%,89.8%
CN(C)CC(=O)Nc1ccc2ncnc(Nc3ccc(Oc4cccc(C(F)(F)F)c4)c(Cl)c3)c2c1,92.1%,60%,-3.49% (active),46.9%,23.1%,35.7%,12.1%,48.3%,–,-1.46% (active),31.2%,55.5%,82.6,51.5%,19.7%,8.24% (active),42.5%,79.1%,54.3%
Cc1cccc(N2CCN(CC(O)COc3ccc(Cl)cc3)CC2)c1 (stereo not drawn),89.5%,95.2%,85.3%,116%,93.7%,84.5%,115%,97.7%,77.1%,79.7%,77.6%,98.8%,–,–,-100% (active),92.7%,–,115%,105%
COC(=O)CCC(=O)C(=O)OC,-34.9% [10 mM] (active),0.923% [10 mM] (active),-9.29% [10 mM] (active),-8.5% [10 mM] (active),6.94% [10 mM] (active),10.2% [10 mM],-72.8% [10 mM] (active),-7.36% [10 mM] (active),–,-26.4% [10 mM] (active),-8.65% [10 mM] (active),31.8% [10 mM],–,47.8% [10 mM],3.77% [10 mM] (active),9.89% [10 mM] (active),5.88% [10 mM] (active),25.2% [10 mM],33.1% [10 mM]
CC1=C(CCC(C)N(C)Cc2ccc(OCCCN3CCCC3)cc2)C(C)(C)CCC1 (stereo not drawn),-55.2% (active),56.9%,20.3%,49.9%,36.8%,49.9%,57.2%,11.1%,-24.2% (active),-24.9% (active),-14.3% (active),45.7%,25.4,60.2%,36.5%,42.9%,–,36.4%,63%
CN(C)CCNC(=O)c1cccc(-c2cnc3ccc(-c4ccc5c(c4)OCO5)nn23)c1,69.8%,70.8%,36.8%,75.9%,47.8%,36.8%,90.7%,75.7%,59.4%,-2.23% (active),75.8%,88.6%,89.3,67.2%,61.1%,30.6%,76.9%,80.1%,85.8%
Fc1cc(F)cc(C(c2c[nH]c3ccccc23)c2c[nH]c3ccccc23)c1,58.8%,95.7%,52.9%,144%,87.7%,90.9%,71.7%,89.1%,81.8%,106%,95.2%,102%,88.8,116%,117%,-6.52% (active),112%,82%,92.2%
N#Cc1nn(-c2cc(=O)[nH]c3ccc(Cl)cc23)c(N)c1C#N,116%,104%,75.8%,105%,92.7%,101%,116%,-15.8% (active),-3.91% (active),0.706% (active),-24.6% (active),95.8%,105,91.5%,74.6%,102%,108%,103%,98.5%
